Measured values published in the supplement of paper PMC6897291.
Where a name gives a salt, the structure may show the parent alone.

Experiments:
[1] = test system: RIVA; test: growth inhibition by drug alone (1 - RLU/untreated control) (fraction); higher = stronger inhibition; details: 177Lu-lilotomab satetraxetan 0 ug/ml
Summary of the method: (§1)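 Plates pre-printed with the Selleck Cambridge Cancer Compound library at 10/100 nM (RIVA) or 10/1,000 nM (U-2932) received 3,000 cells/well. These cells had been washed after 18 h untreated or with a radiolabelled anti-CD37 antibody conjugate (~600 MBq/mg; 0.5 µg/ml RIVA, 1 µg/ml U-2932). Growth inhibition was obtained from RealTime-Glo luminescence in relation to untreated no-drug wells. Each daily read from day 3, taken after 1 h at 37°C, was converted as 1 − RLU/mean of 48 such wells per plate.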

[2] = test system: U-2932; test: growth inhibition by drug plus 177Lu-lilotomab satetraxetan (1 - RLU/untreated control) (fraction); higher = stronger inhibition; details: 177Lu-lilotomab satetraxetan 1 ug/ml
Summary of the method: as §1

[3] = test system: RIVA; test: as above; details: 177Lu-lilotomab satetraxetan 0.5 ug/ml
Summary of the method: as §1

[4] = test system: U-2932; test: growth inhibition by drug alone (1 - RLU/untreated control) (fraction); higher = stronger inhibition; details: 177Lu-lilotomab satetraxetan 0 ug/ml
Summary of the method: as §1

SMILES	growth inhibition by drug alone ([1]; 10 nM, time (day): 3)	growth inhibition by drug alone ([1]; 10 nM, time (day): 4)	growth inhibition by drug alone ([1]; 10 nM, time (day): 5)	growth inhibition by drug alone ([1]; 10 nM, time (day): 6)	growth inhibition by drug alone ([1]; 100 nM, time (day): 3)	growth inhibition by drug alone ([1]; 100 nM, time (day): 4)	growth inhibition by drug alone ([1]; 100 nM, time (day): 5)	growth inhibition by drug alone ([1]; 100 nM, time (day): 6)	growth inhibition by drug plus 177Lu-lilotomab satetraxetan ([2]; 10 nM, time (day): 3)	growth inhibition by drug plus 177Lu-lilotomab satetraxetan ([2]; 10 nM, time (day): 4)	growth inhibition by drug plus 177Lu-lilotomab satetraxetan ([2]; 10 nM, time (day): 5)	growth inhibition by drug plus 177Lu-lilotomab satetraxetan ([2]; 10 nM, time (day): 6)	growth inhibition by drug plus 177Lu-lilotomab satetraxetan ([2]; 1000 nM, time (day): 3)	growth inhibition by drug plus 177Lu-lilotomab satetraxetan ([2]; 1000 nM, time (day): 4)	growth inhibition by drug plus 177Lu-lilotomab satetraxetan ([2]; 1000 nM, time (day): 5)	growth inhibition by drug plus 177Lu-lilotomab satetraxetan ([2]; 1000 nM, time (day): 6)	growth inhibition by drug plus 177Lu-lilotomab satetraxetan ([3]; 10 nM, time (day): 3)	growth inhibition by drug plus 177Lu-lilotomab satetraxetan ([3]; 10 nM, time (day): 4)	growth inhibition by drug plus 177Lu-lilotomab satetraxetan ([3]; 10 nM, time (day): 5)	growth inhibition by drug plus 177Lu-lilotomab satetraxetan ([3]; 10 nM, time (day): 6)	growth inhibition by drug plus 177Lu-lilotomab satetraxetan ([3]; 100 nM, time (day): 3)	growth inhibition by drug plus 177Lu-lilotomab satetraxetan ([3]; 100 nM, time (day): 4)	growth inhibition by drug plus 177Lu-lilotomab satetraxetan ([3]; 100 nM, time (day): 5)	growth inhibition by drug plus 177Lu-lilotomab satetraxetan ([3]; 100 nM, time (day): 6)	growth inhibition by drug alone ([4]; 10 nM, time (day): 3)	growth inhibition by drug alone ([4]; 10 nM, time (day): 4)	growth inhibition by drug alone ([4]; 10 nM, time (day): 5)	growth inhibition by drug alone ([4]; 10 nM, time (day): 6)	growth inhibition by drug alone ([4]; 1000 nM, time (day): 3)	growth inhibition by drug alone ([4]; 1000 nM, time (day): 4)	growth inhibition by drug alone ([4]; 1000 nM, time (day): 5)	growth inhibition by drug alone ([4]; 1000 nM, time (day): 6)
c1ccc2c(CCNc3ccc(Nc4ccncc4)cc3)c[nH]c2c1	-0.0529	-0.0355	-0.189	-0.337	-0.226	-0.135	-0.248	-0.272	0.0442	0.058	0.101	0.125	0.0679	0.191	0.21	0.292																
O=C(/C=C/C#Cc1cccc(NS(=O)(=O)c2ccccc2)c1)NO [Oxamflatin]	0.0849	0.0278	0.0468	0.0353	0.675	0.482	0.435	0.389	-0.0134	0.0236	0.0539	0.158	0.941	0.947	0.958	0.96	0.518	0.564	0.59	0.607	0.726	0.683	0.691	0.686								
CC1=C(/C=C/C(C)=C/C=C/C(C)=C/C(=O)Nc2ccc(O)cc2)C(C)(C)CCC1 [Fenretinide]	-0.0432	-0.0451	-0.13	-0.456	-0.388	-0.302	-0.337	-0.461	0.0221	0.0894	0.138	0.148	0.704	0.374	0.313	0.295	0.515	0.573	0.583	0.583	0.435	0.504	0.521	0.541								
Oc1nc(-c2ccc(C(F)(F)F)cc2)nc2c1CSCC2	-0.012	-0.067	-0.12	-0.313	-0.101	-0.117	-0.135	-0.199	-0.00592	0.0339	0.0301	0.0994	-0.0747	0.0641	0.0547	0.062	0.347	0.483	0.51	0.519	0.424	0.518	0.521	0.496								
Cc1cc(Nc2cc(N3CCN(C)CC3)nc(Sc3ccc(NC(=O)C4CC4)cc3)n2)n[nH]1 [VX-680 (MK-0457, Tozasertib)]									-0.00926	0.0675	0.118	0.172	0.272	0.279	0.311	0.494	0.594	0.628	0.652	0.658	0.458	0.547	0.616	0.727								
CC(C)C[C@H](NC(=O)[C@H](Cc1ccccc1)NC(=O)c1cnccn1)B(O)O [Bortezomib (Velcade)]	0.923	0.946	0.958	0.96	0.978	0.978	0.978	0.976	0.952	0.967	0.976	0.98	0.986	0.987	0.986	0.988	0.955	0.969	0.976	0.98	0.989	0.989	0.989	0.99								
CS(=O)(=O)N1CCN(Cc2cc3nc(-c4cccc5[nH]ncc45)nc(N4CCOCC4)c3s2)CC1	-0.0821	-0.12	-0.138	-0.212	0.604	0.409	0.327	0.221	-0.0212	-0.0112	0.0169	0.184	0.81	0.875	0.897	0.913																
FC(F)c1nc2ccccc2n1-c1nc(N2CCOCC2)nc(N2CCOCC2)n1	0.208	0.164	0.161	0.106	0.823	0.782	0.766	0.718	0.0955	0.119	0.149	0.22	0.282	0.348	0.331	0.393	0.45	0.529	0.568	0.572	0.763	0.779	0.782	0.761								
Cc1ccc(NC(=O)c2ccc(CN3CCN(C)CC3)cc2)cc1Nc1nccc(-c2cccnc2)n1 [Imatinib (Gleevec)]	-0.0508	-0.0897	-0.292	-0.626	-0.513	-0.311	-0.289	-0.464	-0.0306	0.0247	0.124	0.134	-0.0872	-0.0527	0.073	0.171	0.424	0.545	0.568	0.595	0.301	0.444	0.462	0.483								
CCc1cc(-c2n[nH]c(C)c2-c2ccc3c(c2)OCCO3)c(O)cc1O	-0.0752	-0.183	-0.489	-0.797	-0.563	-0.433	-0.46	-0.629	0.0102	0.053	0.0491	0.0788	0.0475	0.0422	0.0841	0.183									0.113	0.047	-0.0381	-0.212	0.0202	-0.0494	-0.116	-0.126
CC[C@@]1(O)C(=O)OCc2c1cc1n(c2=O)Cc2cc3c(CN(C)C)c(O)ccc3nc2-1 [Topotecan HCl]	0.45	0.629	0.715	0.801	0.689	0.808	0.85	0.882	0.403	0.516	0.604	0.67	0.97	0.978	0.983	0.985									0.427	0.494	0.544	0.586	0.952	0.969	0.977	0.981
CC1(COc2ccc3c(c2)ncn3-c2ccc3cccc(N4CCC(N)CC4)c3n2)COC1	0.0318	-0.0103	-0.0736	-0.123	-0.25	-0.202	-0.209	-0.254	0.0763	0.118	0.168	0.194	0.257	0.342	0.386	0.516									0.0766	0.0633	0.00938	-0.0623	0.0371	0.0705	-0.00181	0.0785
COc1cc2c(NC3CCN(C)CC3)nc(N3CCCN(C)CC3)nc2cc1OCCCN(C)C	-0.117	-0.195	-0.474	-0.819	-0.568	-0.503	-0.528	-0.706	-0.0493	-0.0119	0.0125	0.00172	-0.0195	-0.0136	0.00791	0.0785	0.365	0.464	0.475	0.499	0.316	0.452	0.453	0.469								
Cc1[nH]c2ccccc2c1CCNCc1ccc(/C=C/C(=O)NO)cc1 [Panobinostat]									0.585	0.524	0.461	0.445	0.979	0.981	0.983	0.986	0.93	0.93	0.939	0.944	0.987	0.988	0.988	0.987								
O=c1cc(-c2cccc3c2Sc2ccccc2S3)oc(N2CCOCC2)c1	-0.212	-0.223	-0.243	-0.318	-0.0838	-0.0652	-0.119	-0.19	-0.0246	-0.00365	0.0233	0.166	-0.108	-0.0389	-0.0219	0.0537									-0.0795	-0.0657	-0.0216	0.0484	-0.0815	-0.0342	-0.0721	-0.125
COc1ccc(C2=N[C@@H](c3ccc(Cl)cc3)[C@@H](c3ccc(Cl)cc3)N2C(=O)N2CCNC(=O)C2)c(OC(C)C)c1 [Nutlin-3]	-0.198	-0.261	-0.371	-0.533	-0.567	-0.492	-0.511	-0.69	-0.0474	0.00784	0.0366	0.0903	-0.00272	-0.0242	0.00355	0.11									-0.04	-0.0423	-0.094	-0.287	-0.0802	-0.0948	-0.145	-0.237
CN1CCC(CNc2ccc3ncc(-c4cccc(OC(F)(F)F)c4)n3n2)CC1 [SGI-1776 free base]	-0.104	-0.155	-0.336	-0.875	-0.453	-0.367	-0.351	-0.438	-0.0394	0.0134	0.0445	0.0394	0.154	0.125	0.168	0.265									0.04	0.0462	-0.0159	-0.415	0.131	0.115	0.0463	-0.00407
O=C1c2ccccc2-c2nc3nonc3nc21	-0.0244	-0.0693	-0.283	-0.811	-0.571	-0.488	-0.554	-0.831	0.0325	0.0601	0.0603	0.0121	0.496	0.527	0.536	0.582	0.417	0.519	0.528	0.542	0.116	0.288	0.31	0.332								
COc1cc2nccc(Oc3ccc(NC(=O)C4(C(=O)Nc5ccc(F)cc5)CC4)cc3)c2cc1OC [XL-184 free base (Cabozantinib)]	0.0104	0.0385	-0.0535	-0.315	-0.233	-0.0966	-0.104	-0.224	0.0398	0.083	0.153	0.164	0.112	0.177	0.224	0.337	0.545	0.613	0.621	0.628	0.445	0.52	0.529	0.532								
CCC(C)(C)C(=O)O[C@H]1C[C@@H](C)C=C2C=C[C@H](C)[C@H](CC[C@@H]3C[C@@H](O)CC(=O)O3)[C@H]21 [Simvastatin (Zocor)]	-0.198	-0.217	-0.225	-0.276	-0.024	-0.0809	-0.115	-0.175	-0.0665	-0.0212	-0.00846	0.124	-0.0261	-0.0186	-0.0188	0.0898									-0.0841	-0.0759	-0.00492	0.136	-0.019	-0.0256	-0.0695	-0.0808
Cc1ccc(F)c(NC(=O)Nc2ccc(-c3cccc4[nH]nc(N)c34)cc2)c1 [Linifanib (ABT-869)]									0.0166	0.0206	0.0473	0.197	0.0768	0.108	0.147	0.253	0.454	0.546	0.574	0.585	0.515	0.54	0.546	0.517								
CN(C)CCOc1ccc(/C(=C(/CCCl)c2ccccc2)c2ccccc2)cc1 [Toremifene Citrate (Fareston, Acapodene)]	0.218	0.188	0.166	-0.0195	0.0631	0.0479	0.00246	-0.0264	0.111	0.144	0.204	0.262	0.0949	0.116	0.163	0.312									0.147	0.112	-0.00292	-0.0137	0.104	0.101	-0.00882	0.0143
